Here are results for 36 molecules from ChEMBL document CHEMBL4513135, “CO-ADD screening of IQOG CSIS (Spain) compounds”.

Experiment [1] has as its system Klebsiella pneumoniae. Conditions: Concentration 32 ug.mL-1; ASSAY_TEST Inhibition of Bacterial Growth; detection method Absorption (OD600); MEDIA CAMHB; plate type 384well; NBS; CORNING #3640; time 18 hr.
The test system of experiment [2] is Candida albicans. The settings on record: 32 ug/mL.
The subject of experiment [3] is Cryptococcus neoformans. The settings on record: Concentration 32 ug.mL-1; ASSAY_TEST Inhibition of Fungal Growth; detection method Resazurin; Absorption (OD600-OD570); plate type 384well; NBS; CORNING #3640. For orientation: Alamar Blue is a resazurin reagent that responds to reducing activity.

Measured potencies and affinities stand elsewhere.

What is called Inhibition is the drop in the measured response relative to a control, in per cent. For `COc1ccc2cc(C3C(C(C)=O)=C(C)Oc4nc5c(c(N)c43)CCC5)c(Cl)nc2c1` (stereo not drawn), the figures for the Inhibition in experiment [1], in experiment [2] and in experiment [3] were 0.03%, 12.4% and -0.43%, respectively.
In the same order, the values of `COc1cccc(C2C(C#N)=C(N)Oc3c2ccc2ccccc32)c1` (stereo not drawn) are 8.5%, 3.73% and -38.21%.
The corresponding values for `N#CC1=C(N)Oc2c(ccc3ccccc23)C1c1c(Cl)cccc1Cl` (stereo not drawn) are 5.34%, -0.77% and -4.89%.
In the same order, the values of `CC1=C(C(=O)N2[C@@H]3C[C@H]4CCC3(CS2(=O)=O)C4(C)C)C(c2ccccc2)C(C#N)=C(N)O1` (stereo partly drawn) are 14.51%, 3.41% and -6.44%.
As to `C#CCN(C)c1cc(Cl)nc(N)n1`, the Inhibition in experiment [1] was 16.87%; in experiment [2] it was 11.4%; in experiment [3] it was -46.13%.
The corresponding values for `N#Cc1c(Cl)nc(Cl)c(C#N)c1-c1ccccc1` are 19.31%, 34.6% and -43.27%.
For `CCC(CC)NNC(=O)c1cc2ccccc2n1C`, the Inhibition in experiment [1] was 9.15%; in experiment [2] it was 5.89%; in experiment [3], -1.5%.
In the same order, the values of `CC1(C)OS(=O)(=O)C2=C1NC(N)=C(C#N)C2c1ccccc1` (stereo not drawn) are 11.24%, 0.27% and -2.35%.
The corresponding values for `Cc1nc2c3c(C)nn(-c4ccccc4)c3ncn2n1` are 13.92%, -0.04% and -2.13%.
In the same order, the values of `COc1ccc(C=C2N=C(c3ccccc3)OC2=O)cc1` are 13.35%, 0.77% and -7.5%.
On to `COC(=O)C1CCN(Cc2ccccc2)CC1`, for which the Inhibition is 4.25% in experiment [1], 4.82% in experiment [2] and -2.37% in experiment [3].
The corresponding values for `N#Cc1c(NC2CCC(Cc3ccccc3)CC2)nc(NC2CCN(Cc3ccccc3)CC2)c(C#N)c1-c1ccccc1` (stereo not drawn) are -7.01%, 2.46% and -20.4%.
The corresponding values for `CCOC(=O)c1c(C)nc2nc3c(c(N)c2c1-c1ccccc1OC)CCCCC3` are 0.86%, -0.21% and -93.54%.
For `CC#CCN.Cl`, the Inhibition in experiment [1] is 8.69%; in experiment [2], 3.96%; in experiment [3] it was -2.53%.
Consider `CCOC(=O)/C(C#N)=C\c1ccc([N+](=O)[O-])cc1`, for which the Inhibition was 10.6% in experiment [1], 5.79% in experiment [2] and -3.2% in experiment [3].
For `COC1=C(C#N)CCC(=O)N1`, the Inhibition in experiment [1] was 12.74%; in experiment [2], 0.89%; in experiment [3], -77.28%.
The corresponding values for `CN1C/C(=C\Br)n2c1c(C#N)cc(C#N)c2=O` are 4.89%, 3.61% and -48.49%.
The corresponding values for `NC(=O)N/N=C/c1c[nH]c2ccccc12` are 23.24%, 0.31% and -3.05%.
The corresponding values for `CCOC(=O)c1cc(C#N)c(N)nc1C` are 5.86%, 2.73% and -17.38%.
With `N#CC1=C(N)Oc2c(ccc3ccccc23)C1c1ccccc1` (stereo not drawn), the results for the Inhibition in experiment [1], in experiment [2] and in experiment [3] were 10.23%, 1.97% and -37.74%, respectively.
In the same order, the values of `Cc1nc(NO)c2c(C)nn(-c3ccccc3)c2n1` are 17.6%, 0.21% and -3.47%.
The corresponding values for `CC(C)(C)OC(=O)Nc1ncccc1Br` are 19.74%, 1.17% and -55.01%.
In the same order, the values of `Cl.ClCCCCN1CCCCC1` are -0.73%, -0.33% and -8.6%.
Regarding `COc1ccc(CNNC(=O)c2cc3ccccc3[nH]2)cc1O`, the Inhibition in experiment [1] was 4.75%; in experiment [2], 0.7%; in experiment [3], 0.55%.
In the same order, the values of `CCOC(=O)C1=C(C)OC(N)=C(C#N)C1c1ccc([N+](=O)[O-])cc1` (stereo not drawn) are 12.45%, -0.07% and -64.89%.
In the case of `COc1nc(N)c(C#N)cc1C#N`, the Inhibition in experiment [1] is 5.43%; in experiment [2], 3.36%; in experiment [3], -30.91%.
The corresponding values for `CCOC(=O)c1c(C)nc(NC2CCN(Cc3ccccc3)CC2)c(C#N)c1-c1ccccc1` are 11.42%, 3.26% and -46.25%.
The corresponding values for `N#CC1=C(Cl)Oc2ccc3ccccc3c2C1c1ccccc1` (stereo not drawn) are 13.06%, 2.47% and -4.84%.
The corresponding values for `C#CCNc1nc(Cl)c(C#N)c(-c2ccccc2)c1C#N` are -23.73%, 1.27% and -7.07%.
As to `CSC1=NC2(CC2c2ccccc2)C(=O)N1C` (stereo not drawn), the Inhibition was -3.2% in experiment [1], 0.11% in experiment [2] and -5.95% in experiment [3].
The corresponding values for `Cc1nc2c3cnn(-c4ccccc4)c3nc(C)n2n1` are 15.01%, -1.82% and -6.35%.
In the same order, the values of `N#Cc1cc2c(N)c3c(nc2nc1N1CCCCC1)CCCC3` are 18.01%, 1.35% and -98.63%.
Regarding `NC(=O)c1cc2cc(OCc3ccccc3)ccc2[nH]1`, the Inhibition in experiment [1] was 5.14%; in experiment [2] it was 6.4%; in experiment [3] it was -61.34%.
In the same order, the values of `COC(=O)C(C#N)=Cc1ccccc1` are 12.71%, 3.86% and -2.58%.
The corresponding values for `Nc1n[nH]c2c1C(c1ccccc1)CC(=O)N2` (stereo not drawn) are 23.2%, 1.67% and -57.28%.
In the case of `N#CC1=C(N)Oc2ccc3ccccc3c2C1c1ccccc1[N+](=O)[O-]` (stereo not drawn), the Inhibition in experiment [1] was 9.29%; in experiment [2], 2.32%; in experiment [3], -44.45%.
